# Measurements taken from PubChem BioAssay.
# Inconclusive results are not listed. Active and inactive are the calls of the source. Unless noted, no stated cut-off is given here; in the data, active means inhibition above about 80%; inactive means the rest.
# Columns and labels:
# [1] = viability loss in pontine glioma line – cell-based, SU-DIPG-XIII, MIPE4.0, CellTiter-Glo, qHTS, dose response (AID 1347061; cut-off not given, nearly all actives have AC50 up to about 37 µM;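 further: cells exposed to compound for 48 hours before readout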); conditions: CellTiter-Glo ATP luminescence
# [2] = viability loss with induced miR-34 in A549 – imaging, A549 dox-inducible miR-34, nuclei and caspase counts, primary screen (AID 1347080;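 active means compounds whose cell count with miR-34 switched on is under 0.7 times the count with it off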); conditions: A549 miR-34 inducible, Hoechst nuclei count, 48 h
# [3] = viability loss in pontine glioma line – cell-based, JHH-DIPG-1, MIPE4.0, CellTiter-Glo, qHTS, dose response (AID 1347062; cut-off not given, nearly all actives have AC50 up to about 27 µM;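 on AC50: cells exposed to compound for two days before readout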); conditions: JHH-DIPG-1 viability, CellTiter-Glo ATP luminescence
# [4] = viability loss in pontine glioma line – cell-based, SU-DIPG-IV, MIPE4.0, CellTiter-Glo, qHTS, dose response (AID 1347063; cut-off not given, nearly all actives have AC50 up to about 30 µM;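 further: compound exposure lasted 48 hours before the viability readout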); conditions: CellTiter-Glo ATP luminescence
# [5] = viability loss in pontine glioma line – cell-based, SU-DIPG-XXV, MIPE5.0, CellTiter-Glo, qHTS, dose response (AID 1347065; cut-off not given, nearly all actives have AC50 up to about 26 µM;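 further: cells exposed to compound for 48 hours before ATP readout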); conditions: CellTiter-Glo ATP luminescence
# [6] = JHH-DIPG-1 glioma cell viability, MIPE5.0 library, CellTiter-Glo luminescence, qHTS (AID 1347067; cut-off not given, nearly all actives have AC50 up to about 26 µM;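 further: cells exposed to compound for 48 hours before readout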); conditions: JHH-DIPG-1 glioma viability, CellTiter-Glo ATP luminescence
# [7] = growth inhibition of DIPG cells – cell-based, MIPE4.0 library, CellTiter-Glo luminescence, qHTS (AID 1347066; cut-off not given, nearly all actives have AC50 up to about 30 µM;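 further: cells exposed to compound for 48 hours before readout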); conditions: SU-DIPG-VI viability, CellTiter-Glo ATP luminescence
# [8] = viability loss in pontine glioma line – cell-based, SU-DIPG-XIII, MIPE5.0, CellTiter-Glo, qHTS, dose response (AID 1347064; cut-off not given, nearly all actives have AC50 up to about 23 µM;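 further: cells exposed to compound for 48 hours before the viability read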); conditions: CellTiter-Glo ATP luminescence
# [9] = growth inhibition of DIPG cells – cell-based, MIPE5.0 library, qHTS (AID 1347068; cut-off not given, nearly all actives have IC50 up to about 30 µM;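 further: cells exposed to compound for 48 hours before viability readout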); conditions: SU-DIPG-XXV viability
# [10] = growth inhibition, single agent or in combination, cell-based, chromothripsis tumors, cisplatin or BGB combos (AID 1671449); conditions: LFS_MB_P medulloblastoma cells;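 further: cells exposed for 96 hours; 0% = vehicle DMSO and 100% = killing by high DMSO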
# [11] = growth inhibition, single agent and combos, cell-based, chromothripsis tumors, cisplatin or BGB combos (AID 1671450); conditions: HDN33 neuroblastoma cells, stronger effect = higher value;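 further: cells exposed to compound for four days; 0% = vehicle DMSO and 100% = cell killing by high DMSO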
# [12] = growth inhibition, single agents and combos, ICB984, cell-based, cisplatin or BGB combos, synergistic combos for chromothripsis tumors (AID 1671451; call rule not given here;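 further: cells exposed for 96 hours before readout; 0% = vehicle DMSO and 100% = killing by high DMSO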); conditions: ICB984 medulloblastoma cells, drug combinations, stronger effect = higher value
# [13] = growth inhibition, single agents and combos, HTB85, cell-based, BGB or cisplatin IC20 combos, synergistic combos for chromothripsis tumors (AID 1671453); conditions: HTB85 osteosarcoma cells, drug combinations, stronger effect = higher value;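 further: cells exposed for 96 hours before readout; 0% = vehicle DMSO and 100% = high DMSO killing control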
# [14] = growth inhibition, MDA-MB-436, cell-based, BGB or cisplatin combos, synergistic combos for chromothripsis tumors (AID 1671458; call rule not given here;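 further: cells exposed for 96 hours; 0% = vehicle DMSO and 100% = killing by high DMSO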); conditions: MDA-MB-436 breast carcinoma growth inhibition, drug combinations, stronger effect = higher value
# [15] = BT084 cell growth, single and combined drugs, ICGC_MB145, cisplatin and BGB IC40 combos (AID 1671461); conditions: BT084 medulloblastoma cells, drug combinations, stronger effect = higher value;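 further: cells exposed to drugs for 96 hours; 0% = vehicle DMSO and 100% = high DMSO full killing control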
# [16] = RCMB18 cell growth, single agent and combined, cisplatin and BGB IC40 combos (AID 1671462); conditions: RCMB18 medulloblastoma cells, stronger effect = higher value;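 further: cells exposed to compound for four days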
# [17] = CRL1545 cell growth, single agent and combined, cisplatin and BGB IC20 combos (AID 1671464); conditions: CRL1545 osteosarcoma cells, stronger effect = higher value;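 further: cells exposed to compound for 96 hours before readout; 0% = vehicle DMSO and 100% = high DMSO killing control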
# [18] = stronger effect = lower value, cell number ratio, induced over uninduced
# [19] = measured here: relative caspase fold change +Dox/-Dox
# [20] = measured here: total cells with miR-34 induction, stronger effect = lower value
# [21] = measured here: total cells without miR-34 induction
# [22] = measured here: with BGB IC20 combination, at 0.5 µM
# [23] = measured here: with cisplatin IC20 combination, at 0.5 µM
smiles,measurement,setting,value
COC(=O)C1=CO[C@@H](O)[C@@H]2C(CO)=CC[C@H]12,outcome,[1],inactive
same,fold change,[2]; [18],1 (inactive)
same,fold change,[2]; [19],0.878
same,cell count,[2]; [20],10100
same,cell count,[2]; [21],10100
CO[C@H]1C[C@@H]2CC[C@@H](C)[C@@](O)(O2)C(=O)C(=O)N2CCCC[C@H]2C(=O)O[C@H]([C@@H](C)C[C@@H]2CC[C@@H](O)[C@H](OC)C2)CC(=O)[C@H](C)/C=C(\C)[C@@H](O)[C@@H](OC)C(=O)[C@H](C)C[C@H](C)/C=C/C=C/C=C/1C,AC50,[3],20.9 µM (active)
same,AC50,[4],20.9 µM (active)
same,AC50,[5],16.6 µM (active)
same,AC50,[6],23.5 µM (active)
same,fold change,[2]; [18],0.999 (inactive)
same,fold change,[2]; [19],1.23
same,cell count,[2]; [20],3690
same,cell count,[2]; [21],3700
Cc1ccccc1C(C(=O)NC1CCCC1)N(C(=O)Cn1cnc2ccccc21)c1cccc(F)c1 (centres undefined),outcome,[3],inactive
same,outcome,[4],inactive
CC[C@@H]1/C=C(\C)C[C@H](C)C[C@H](OC)[C@H]2O[C@@](O)(C(=O)C(=O)N3CCCC[C@H]3C(=O)O[C@H](/C(C)=C/[C@@H]3CC[C@H](Cl)[C@H](OC)C3)[C@H](C)[C@@H](O)CC1=O)[C@H](C)C[C@@H]2OC,outcome,[1],inactive
same,outcome,[7],inactive
CO[C@H]1/C=C/O[C@@]2(C)Oc3c(C)c(O)c4c(O)c(c(/C=N\N5CCN(C6CCCC6)CC5)c(O)c4c3C2=O)NC(=O)/C(C)=C\C=C\[C@H](C)[C@H](O)[C@@H](C)[C@@H](O)[C@@H](C)[C@H](OC(C)=O)[C@@H]1C,AC50,[3],0.105 µM (active)
same,AC50,[4],0.0935 µM (active)
same,AC50,[8],23.5 µM (active)
same,AC50,[5],26.3 µM (active)
same,IC50,[9],20.9 µM (active)
same,inhibition,"[10]; at 0.5 µM, stronger effect = higher value",5.09% (inactive)
same,inhibition,"[10]; measured here: combination with BGB IC20, at 0.005 µM",-7.42%
same,inhibition,"[10]; measured here: combination with BGB IC40, at 0.005 µM",-15%
same,inhibition,"[10]; measured here: combination with BGB IC40, at 0.05 µM",-18.2%
same,inhibition,"[10]; measured here: combination with cisplatin, at 0.5 µM, stronger effect = higher value",-6.85%
same,inhibition,"[10]; measured here: combination with cisplatin, at 5 µM, stronger effect = higher value",15%
same,inhibition,"[11]; BGB combo, at 5 µM",85.6%
same,inhibition,[11]; at 0.5 µM,-11.9% (inactive)
same,inhibition,"[11]; cisplatin combo, at 5 µM",6.46%
same,inhibition,[11]; [22],-21.1%
same,inhibition,[11]; [23],-18.8%
same,inhibition,"[11]; single agent, at 5 µM",-3.56%
same,inhibition,"[12]; BGB IC20 combo, at 0.005 µM",-21.8%
same,inhibition,"[12]; BGB IC40 combo, at 0.005 µM",-25.4%
same,inhibition,"[12]; BGB IC40 combo, at 0.05 µM",-16.4%
same,inhibition,[12]; at 0.5 µM,-17.3% (inactive)
same,inhibition,"[12]; cisplatin combo, at 0.05 µM",-19.6%
same,inhibition,"[12]; cisplatin combo, at 0.5 µM",-17.5%
same,inhibition,"[12]; cisplatin combo, at 5 µM",-18.6%
same,inhibition,"[12]; measured here: 5 uM single agent, at 5 µM",-17.8%
same,inhibition,[13]; at 0.5 µM,16% (inactive)
same,inhibition,"[13]; measured here: with BGB IC20, at 0.5 µM",12.6%
same,inhibition,"[13]; measured here: with BGB IC20, at 5 µM",76.7%
same,inhibition,"[13]; measured here: with cisplatin IC20, at 0.5 µM",35.8%
same,inhibition,"[13]; measured here: with cisplatin IC20, at 5 µM",10.4%
same,inhibition,"[13]; single agent, at 5 µM",35.1%
same,inhibition,[14]; at 0.5 µM,-19% (inactive)
same,inhibition,"[14]; measured here: BGB combination, at 0.5 µM",-15.7%
same,inhibition,"[14]; measured here: BGB combination, at 5 µM",-5.36%
same,inhibition,"[14]; measured here: cisplatin combination, at 0.5 µM",-40.9%
same,inhibition,"[14]; measured here: cisplatin combination, at 5 µM",-22%
same,inhibition,[15]; at 0.5 µM,-28.3% (inactive)
same,inhibition,"[15]; cisplatin combination, at 0.5 µM",-31.9%
same,inhibition,"[15]; cisplatin combination, at 5 µM",-20.9%
same,inhibition,"[15]; measured here: BGB IC40 combination 0.05 uM, at 0.05 µM",-25.7%
same,inhibition,"[15]; single agent, at 5 µM",-12.9%
same,inhibition,[16]; at 0.5 µM,-14.8% (inactive)
same,inhibition,"[16]; cisplatin combo, at 5 µM",15%
same,inhibition,"[16]; measured here: BGB IC40 combination, at 0.05 µM",-18.7%
same,inhibition,"[16]; measured here: combination with cisplatin, at 0.5 µM",-14.5%
same,inhibition,"[16]; single agent, at 5 µM",27.7%
same,inhibition,[17]; at 0.5 µM,4.23% (inactive)
same,inhibition,[17]; [22],23.5%
same,inhibition,[17]; [23],-7.81%
same,inhibition,"[17]; single agent, at 0.05 µM",8.47%
same,inhibition,"[17]; single agent, at 5 µM",73.2%
C[C@@H]1C/C=C/C=C/C=C/C=C/[C@@H](O[C@@H]2O[C@H](C)[C@@H](O)[C@H](N)[C@@H]2O)C[C@@H]2O[C@](O)(C[C@@H](O)C[C@@H]3O[C@H]3/C=C/C(=O)O1)C[C@H](O)[C@H]2C(=O)O,outcome,[3],inactive
